Data taken from PubChem BioAssay (NCATS).
“And” between values parts separate entries of the source, which are not always exact repeats. Equal values may be shown once. Values without a mark were called inactive. Records with an inconclusive call do not appear. The source made the active and inactive calls. Unless noted, calls follow the shape of the dose curve; as a rule, active = well fitted curve in the direction sought with a large enough effect; inconclusive = small, poorly fitted or top-dose-only effect, or another doubt; inactive = no such curve, though single readings can be large; an effect the other way counts as inactive or inconclusive.

How the values were obtained:
[1] = Cell Viability - BJ (AID 421; calls by dose curve;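 also: potency is read from the fitted curve at half-maximal effect; cells exposed to compound for 40 hours at 37 °C before readout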); conditions: BJ fibroblast viability, qHTS
In short: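 Cytotoxicity as drop in intracellular ATP (CellTiter-Glo, 20 min RT) after 40 hr compound exposure of BJ fibroblasts at 37 °C. Titrations scaled between DMSO and 100 uM tamoxifen, Hill-fitted for AC50.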

[2] = Cell Viability - Hek293 (AID 427;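 active = compounds whose dose-response curve shows a full or clear partial loss of cell viability, called from curve shape rather than a numeric limit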;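 also: potency is read from the fitted curve at half-maximal effect; cells exposed to compound for 40 hours at 37 °C before reading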); conditions: qHTS
In short: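 Luminescent ATP content (CellTiter-Glo, 20 min at room temperature) was measured after a 40 hr, 37 °C compound exposure of HEK293 cells. AC50 values came from Hill-equation fits of qHTS concentration-response data normalized to DMSO and 100 uM tamoxifen.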

[3] = Cell Viability - MRC5 (AID 434; calls by dose curve;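 also: potency is read from the fitted curve at half-maximal effect; potency reflects cytotoxicity seen as loss of intracellular ATP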); conditions: MRC5 lung fibroblast viability, qHTS
In short: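 ATP luminescence read-out (CellTiter-Glo, 20 min RT) after 40 hr, 37 °C compound exposure of 1500 MRC5 cells/well. Data normalized to DMSO (basal) and 100 uM tamoxifen (100% inhibition); AC50 from standard Hill equation.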

[4] = Cell Viability - SK-N-SH (AID 435; calls by dose curve; also: potency is read from the fitted curve at half-maximal effect); conditions: SK-N-SH neuroblastoma cell viability qHTS
In short: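 qHTS cytotoxicity: CellTiter-Glo ATP luminescence after 40 h compound exposure of human neuroblastoma SK-N-SH cells at 37 °C. AC50 derived by Hill-equation fitting, with DMSO as basal and 100 uM tamoxifen as full inhibition.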

[5] = Cellular Toxicity (caspase-3) Renal Proximal Tubule (AID 667); conditions: renal proximal tubule cells; at 91.7 µM (top of the series) unless noted;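 also: cells exposed to compound for 16 hours at 37 °C before detection; 0% = DMSO basal and 100% = 10 µM staurosporine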
In short: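 Caspase 3/7 activation measured by luminescent aminoluciferin release in primary rat proximal tubule cells after 16 hr compound exposure at 37 °C. AC50 from Hill-fitted concentration-response, scaled between DMSO and 10 uM staurosporine.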

[6] = MultiTox-Fluor Cytotoxicity Assay - LYMP1-002 - Live Cells (AID 955); conditions: LYMP1-002 lymphoblastoid live-cell protease fluorescence viability; series mostly up to 46.1 µM;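 also: cells exposed to compound for 16 hours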; also: potency is read from the fitted curve at half-maximal effect
In short: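 Cells were seeded at 2500 per well and incubated 5 hr. Compounds were then added for 16 hr at 37 C, followed by MultiTox-Fluor reagent for 60 min at room temperature and fluorescence reading of viable-cell protease signal.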

[7] = MultiTox-Fluor Cytotoxicity Assay - LYMP1-003 - Live Cells (AID 962); conditions: LYMP1-003 lymphoblastoid cells, MultiTox-Fluor live-cell protease fluorescence; series mostly up to 92.2 µM;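 also: cells exposed to compound for 16 hours at 37 °C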; also: potency is read from the fitted curve at half-maximal effect
In short: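 Acute cytotoxicity is scored as a drop in live-cell protease activity in human lymphoblastoid LYMP1-003 cells after 16 hr compound exposure at 37 C. AC50 values come from Hill-equation modelling of concentration-response data.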

[8] = Cell Viability - LYMP2-008 (AID 980); conditions: LYMP2-008 lymphoblastoid cell viability, qHTS; series mostly up to 92.2 µM; also: nearly all actives have a fitted effect of over 60% in size; also: potency is read from the fitted curve at half-maximal effect
In short: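 Cells seeded at 2500/well and rested 5 hr at 37 C; compounds added over a concentration range and incubated 24 hr at 37 C; CellTiter-Glo added, 30 min at room temperature; luminescence read and AC50 fitted with Hill model.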

[9] = qHTS assay for environmental chemicals that activate the Aryl hydrocarbon Receptor (AhR) signaling pathway (AID 651777); conditions: 1A2-DRE human hepatoma cells, luciferase, 24 h; activation: hits give high values; also: % of control where 0% means no effect; nearly all actives have a fitted effect of over 15% in size
In short: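 Concentration–response screening used 1,200 1A2-DRE cells per well, 24 hr compound exposure (37 C, 5% CO2), and One-Glo luminescence as the AhR-driven CYP1A2 reporter signal.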

[10] = qHTS assay for small molecule agonists of the antioxidant response element (ARE) signaling pathway measured by Nrf2-dependant transcriptional activity - cell viability counter screen (AID 720653; active = well fitted curve in the direction sought with a large enough effect in the repeat runs; an effect the other way counts as inactive or inconclusive; also: potency is read from the fitted curve at half-maximal effect; as to max response: % is scaled to controls: 0 for no effect and ±100 for the full control effect); conditions: ARE-bla HepG2 viability, CellTiter-Glo ATP luminescence, 16 h; max response: hits give low values
In short: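 ARE-bla HepG2 cells treated with compounds for 16 h at 37C; this counter screen measures viability as intracellular ATP by CellTiter-Glo luminescence after 30 min at room temperature.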

[11] = target: Cytochrome P450 1A2 (Homo sapiens) (UniProt P05177); assay: p450-cyp1a2 (AID 410; calls by dose curve; also: potency is read from the fitted curve at half-maximal effect); conditions: recombinant CYP1A2, luciferin-ME demethylation, luminescence; series mostly up to 57 µM
In short: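 O-Demethylation of luciferin 6' methyl ether by human CYP1A2 is monitored as luciferase luminescence. Substrate sits at Km (100uM); enzyme is 20nM. Values are scaled to 57 uM furafylline as maximal inhibition.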

[12] = target: Glucocorticoid receptor (Homo sapiens) (UniProt P04150); assay: GR-GFP Redistribution (AID 450;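 active = compounds whose dose series gives a full or clear partial fitted curve of increased nuclear translocation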; also: potency is read from the fitted curve at half-maximal effect); conditions: U2OS GR-GFP nuclear translocation, laser cytometry, 2 h
[13] = target: Glucocorticoid receptor (Homo sapiens) (UniProt P04150); assay: GR-EFC Redistribution (AID 451; calls by dose curve; also: potency is read from the fitted curve at half-maximal effect); conditions: CHO-K1 GR-EFC translocation, beta-gal luminescence, 2 h
In short: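 CHO-K1 cells expressing nuclear EA and GR-ED fragments of b-gal; compounds titrated up to 46 uM final, 2 h at 37 C. GR nuclear translocation read as complemented b-gal luminescence after 1 h RT detection.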

[14] = target: Cytochrome P450 2D6 (Homo sapiens) (UniProt P10635); assay: qHTS Assay for Inhibitors and Substrates of Cytochrome P450 2D6 (AID 891); conditions: recombinant CYP2D6, luciferin-ME EGE luminescence; series mostly up to 57.1 µM;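 also: luciferin methyl ether substrate demethylated by CYP2D6 with NADPH regeneration; % is scaled to controls: 0 for no effect and ±100 for the full control effect; nearly all actives have a fitted effect of over 60% in size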
In short: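 Luminescent read-out of luciferin formed by 5 nM human CYP2D6 demethylating 30 uM Luciferin-ME EGE (Km level) over 60 min at room temperature after NADPH regeneration addition. Data normalized to full inhibition by 1.43 uM quinidine.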

[15] = target: Cytochrome P450 2C19 (Homo sapiens) (UniProt P33261); assay: qHTS Assay for Inhibitors and Substrates of Cytochrome P450 2C19 (AID 899); conditions: recombinant CYP2C19, luciferin-H EGE luminescence; series mostly up to 57.1 µM; also: potency is read from the fitted curve at half-maximal effect; nearly all actives have a fitted effect of over 60% in size
In short: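 Luminescent read-out of luciferin formed from Luciferin-H EGE (10uM, equal to KM). Enzyme 5nM in 50mM KPO4; compound added, 10 min at 37C, then NADPH regenerating system for 60 min at 37C. Full inhibition defined by 57uM ketoconazole.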

[16] = Cell Viability - Jurkat (AID 426;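 active = dose-dependent loss of cell ATP signal giving a full or clear fitted curve, ranked by lower potency value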;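 also: potency is read from the fitted curve at half-maximal effect; cells exposed to compound for 40 hours at 37 °C before ATP read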); conditions: qHTS
In short: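 Cells of the human T-cell leukemia line Jurkat (E6-1) are seeded at 5000 per well, treated with compound across a concentration range for 40 hours at 37 °C, then lysed with CellTiter-Glo; luminescence reports ATP.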

[17] = target: Mitogen-activated protein kinase 10 (Mus musculus) (UniProt Q61831); assay: JNK3 AlphaScreen Assay (AID 530; active = well fitted curve in either direction with a large enough effect, not every such curve was filed as active;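 also: kinase came from lysate of stimulated human HepG2 cells; signal reports phosphorylation of biotinylated GST-cJun 1-79 at Ser73 with 10 µM ATP; % is scaled to controls: 0 for no effect and ±100 for the full control effect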); conditions: JNK3 lysate, c-Jun phosphorylation; series mostly up to 57.1 µM
In short: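 Activity was read by AlphaScreen after JNK3-containing HepG2 lysate (cytokine pre-activated) phosphorylated biotinylated GST-cJun with 10 uM ATP at room temperature. Phospho-Ser73 cJun antibody with Protein-A acceptor beads provided detection.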

[18] = target: 3',5'-cyclic-AMP phosphodiesterase 4B (Homo sapiens) (UniProt Q07343); assay: qHTS Assay for Inhibitors of PDE-IV (AID 607; active = well fitted activation curve with a large enough effect in the main read-out, with a control signal flat, not every such curve was filed as active; also: % of control where 0% means no effect); conditions: HEK293 ACTOne CNG channel cells, membrane potential fluorescence; series mostly up to 22.9 µM
In short: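 Cell-based read-out of cAMP via a modified cyclic nucleotide-gated channel and membrane potential dye (535/590 nm) in HEK293 cells expressing PDE4 endogenously. Compounds tested up to 22.9 uM final; 100 uM RO 20-1724 reference.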

[19] = target: Cytochrome P450 2C9 (Homo sapiens) (UniProt P11712); assay: qHTS Assay for Inhibitors and Substrates of Cytochrome P450 2C9 (AID 883); conditions: recombinant CYP2C9, luciferin-H luminescence, 60 min; series mostly up to 57.1 µM; also: potency is read from the fitted curve at half-maximal effect; nearly all actives have a fitted effect of over 60% in size
In short: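 10nM CYP2C9 + 100uM Luciferin-H (=KM), 25mM KPO4; cpd 10 min 37C; NADPH regen, 60 min 37C; stop/detect with P450 Glo-Buffer 20 min; luminescence. Norm. to 57uM sulphaphenazole as full inhibition.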

Sequence of Glucocorticoid receptor (Homo sapiens) (P04150 whole entry, looked up, the tested form may be a part): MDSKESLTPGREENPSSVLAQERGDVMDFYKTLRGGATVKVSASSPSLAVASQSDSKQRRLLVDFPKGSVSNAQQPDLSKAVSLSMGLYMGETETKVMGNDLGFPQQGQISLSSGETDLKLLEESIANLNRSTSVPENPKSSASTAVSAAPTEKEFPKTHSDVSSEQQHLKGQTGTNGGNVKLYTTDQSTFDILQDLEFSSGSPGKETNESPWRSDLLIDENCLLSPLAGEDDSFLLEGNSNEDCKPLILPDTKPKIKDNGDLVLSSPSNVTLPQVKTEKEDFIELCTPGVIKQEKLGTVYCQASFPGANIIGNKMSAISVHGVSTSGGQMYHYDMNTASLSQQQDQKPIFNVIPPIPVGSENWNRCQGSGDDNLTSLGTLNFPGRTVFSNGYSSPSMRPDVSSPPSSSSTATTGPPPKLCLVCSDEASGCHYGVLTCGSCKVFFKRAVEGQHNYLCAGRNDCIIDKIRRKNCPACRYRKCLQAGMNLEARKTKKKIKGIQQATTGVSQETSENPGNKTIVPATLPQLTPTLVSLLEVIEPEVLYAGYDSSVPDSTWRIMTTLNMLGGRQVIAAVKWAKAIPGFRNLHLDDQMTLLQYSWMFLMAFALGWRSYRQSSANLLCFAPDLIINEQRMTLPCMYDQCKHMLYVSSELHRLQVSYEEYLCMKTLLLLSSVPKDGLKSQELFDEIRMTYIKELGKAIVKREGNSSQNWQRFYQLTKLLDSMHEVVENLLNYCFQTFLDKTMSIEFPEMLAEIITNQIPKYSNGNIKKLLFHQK
Sequence of Cytochrome P450 2C19 (Homo sapiens) (P33261 whole entry, looked up): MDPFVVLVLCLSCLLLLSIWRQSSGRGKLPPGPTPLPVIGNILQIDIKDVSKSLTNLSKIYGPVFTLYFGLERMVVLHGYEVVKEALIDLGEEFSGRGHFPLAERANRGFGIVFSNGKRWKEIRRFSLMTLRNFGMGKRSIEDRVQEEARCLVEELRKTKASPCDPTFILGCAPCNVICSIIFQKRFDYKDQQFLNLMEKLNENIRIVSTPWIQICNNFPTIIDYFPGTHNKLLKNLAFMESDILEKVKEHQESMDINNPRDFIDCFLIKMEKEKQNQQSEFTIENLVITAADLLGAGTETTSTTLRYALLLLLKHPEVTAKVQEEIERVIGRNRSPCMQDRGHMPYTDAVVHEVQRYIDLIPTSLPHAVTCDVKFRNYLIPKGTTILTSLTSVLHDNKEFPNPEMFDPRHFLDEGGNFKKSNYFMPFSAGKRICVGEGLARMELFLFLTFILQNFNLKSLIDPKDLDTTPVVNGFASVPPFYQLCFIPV
Sequence of 3',5'-cyclic-AMP phosphodiesterase 4B (Homo sapiens) (Q07343 whole entry, looked up): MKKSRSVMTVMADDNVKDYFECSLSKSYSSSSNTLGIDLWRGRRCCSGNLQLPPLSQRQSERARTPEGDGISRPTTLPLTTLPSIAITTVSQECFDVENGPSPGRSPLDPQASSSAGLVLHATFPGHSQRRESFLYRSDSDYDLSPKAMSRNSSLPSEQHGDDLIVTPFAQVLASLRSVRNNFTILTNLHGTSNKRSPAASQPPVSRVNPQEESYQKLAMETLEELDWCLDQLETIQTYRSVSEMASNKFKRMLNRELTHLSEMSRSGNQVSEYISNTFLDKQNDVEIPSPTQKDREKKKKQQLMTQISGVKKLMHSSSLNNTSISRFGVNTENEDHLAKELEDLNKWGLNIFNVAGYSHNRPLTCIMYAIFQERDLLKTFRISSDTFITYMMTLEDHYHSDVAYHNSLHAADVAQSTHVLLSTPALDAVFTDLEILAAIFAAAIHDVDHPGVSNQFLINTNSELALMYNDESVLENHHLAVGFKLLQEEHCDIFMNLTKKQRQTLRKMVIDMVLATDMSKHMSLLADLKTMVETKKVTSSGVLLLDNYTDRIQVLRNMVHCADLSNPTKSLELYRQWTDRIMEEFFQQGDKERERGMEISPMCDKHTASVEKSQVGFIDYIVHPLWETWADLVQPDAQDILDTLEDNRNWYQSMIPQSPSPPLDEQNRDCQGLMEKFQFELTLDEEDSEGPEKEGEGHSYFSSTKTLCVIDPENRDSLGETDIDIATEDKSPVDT
Sequence of Cytochrome P450 1A2 (Homo sapiens) (P05177 whole entry, looked up): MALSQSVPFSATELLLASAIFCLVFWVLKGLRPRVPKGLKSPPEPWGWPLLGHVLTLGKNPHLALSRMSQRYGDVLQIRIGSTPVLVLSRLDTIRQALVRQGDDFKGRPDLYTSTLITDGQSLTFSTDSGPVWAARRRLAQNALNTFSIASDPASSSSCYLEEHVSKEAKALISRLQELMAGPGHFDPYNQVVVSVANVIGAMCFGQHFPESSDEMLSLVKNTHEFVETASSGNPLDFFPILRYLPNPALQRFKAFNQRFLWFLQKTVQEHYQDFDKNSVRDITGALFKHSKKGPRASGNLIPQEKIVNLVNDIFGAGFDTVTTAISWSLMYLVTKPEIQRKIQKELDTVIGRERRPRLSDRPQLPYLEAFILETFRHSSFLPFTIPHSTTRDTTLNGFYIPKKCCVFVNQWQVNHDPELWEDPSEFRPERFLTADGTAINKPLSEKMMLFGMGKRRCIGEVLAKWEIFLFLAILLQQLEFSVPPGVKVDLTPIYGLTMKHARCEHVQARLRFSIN
Sequence of Cytochrome P450 2D6 (Homo sapiens) (P10635 whole entry, looked up): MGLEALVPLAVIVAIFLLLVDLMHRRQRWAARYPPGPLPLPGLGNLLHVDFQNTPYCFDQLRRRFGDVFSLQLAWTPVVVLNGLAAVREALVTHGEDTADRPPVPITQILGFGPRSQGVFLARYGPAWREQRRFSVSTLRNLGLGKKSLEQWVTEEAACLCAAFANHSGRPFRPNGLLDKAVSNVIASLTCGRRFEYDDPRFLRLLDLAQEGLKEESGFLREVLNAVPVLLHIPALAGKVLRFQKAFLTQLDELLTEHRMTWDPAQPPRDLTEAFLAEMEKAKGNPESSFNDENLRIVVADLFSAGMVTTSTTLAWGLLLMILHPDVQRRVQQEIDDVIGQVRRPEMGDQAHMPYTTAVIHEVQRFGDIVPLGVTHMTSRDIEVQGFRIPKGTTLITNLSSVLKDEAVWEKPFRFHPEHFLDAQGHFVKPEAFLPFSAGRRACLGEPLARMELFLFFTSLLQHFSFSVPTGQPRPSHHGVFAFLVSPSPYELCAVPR
Sequence of Cytochrome P450 2C9 (Homo sapiens) (P11712 whole entry, looked up): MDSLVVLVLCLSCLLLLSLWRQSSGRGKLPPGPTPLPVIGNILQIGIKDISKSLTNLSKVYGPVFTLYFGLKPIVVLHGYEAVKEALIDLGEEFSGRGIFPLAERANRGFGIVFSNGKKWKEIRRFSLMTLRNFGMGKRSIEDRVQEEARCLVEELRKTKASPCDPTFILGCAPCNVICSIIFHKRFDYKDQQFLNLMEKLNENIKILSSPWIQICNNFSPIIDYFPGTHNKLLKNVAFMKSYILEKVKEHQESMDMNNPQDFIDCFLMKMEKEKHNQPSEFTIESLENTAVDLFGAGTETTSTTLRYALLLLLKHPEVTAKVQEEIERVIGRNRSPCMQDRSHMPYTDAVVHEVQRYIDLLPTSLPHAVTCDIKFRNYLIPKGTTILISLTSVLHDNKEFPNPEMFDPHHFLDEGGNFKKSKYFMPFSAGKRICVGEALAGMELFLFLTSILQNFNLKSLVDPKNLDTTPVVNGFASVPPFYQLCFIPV

For `Clc1ccc(C(c2ccc(Cl)cc2)C(Cl)Cl)cc1`, which Potency [1] is on record?
Its Potency is 55 µM (active).

What about the Potency [2] of the same compound?
Its Potency is 45.4 µM (active).

And the Potency [3]?
Its Potency is 45.4 µM (active).

What about the Potency [4] of the same compound?
The Potency was 43.5 µM (active).

And the caspase-3 activation [5]?
The caspase-3 activation was 152% (active).

And the Potency [6]?
Its Potency is “inactive”.

What about the Potency [7] of the same compound?
The Potency was “inactive”.

What about the Potency [8] of the same compound?
The Potency was “inactive”.

What about the activation [9] of the same compound?
The activation was 0.923% and 0.102%.

And the max response [10]?
Its max response is -1.77% and -12.4%.

For `CC(C)[C@]1(NC(=O)[C@H]2C=C3c4cccc5[nH]cc(c45)C[C@H]3N(C)C2)O[C@@]2(O)[C@H]3CCCN3C(=O)[C@H](Cc3ccccc3)N2C1=O`, which Potency [11] is on record?
The Potency was 31.6 µM (active).

What about the Potency [12] of the same compound?
Its Potency is > 46 µM.

What about the Potency [13] of the same compound?
The Potency was > 46 µM.

And the Potency [14]?
The Potency was “inactive”.

What about the Potency [15] of the same compound?
Its Potency is 2 µM (active).

What does the source list for `O=[N+]([O-])c1cc(C(F)(F)F)cc([N+](=O)[O-])c1Cl`?
Potency [1]: > 92 µM; Potency [16]: 32.8 µM (active); Potency [2]: > 92 µM; Potency [3]: > 92 µM; Potency [4]: > 92 µM; outcome [17]: inactive; caspase-3 activation [5]: 6.02% [at 91.7 µM, primary cells freshly taken from rat, solvent-only wells 0%, staurosporine 100%]; Potency [6]: inactive; Potency [7]: inactive; Potency [8]: 39.8 µM (active); activation [9]: 0.493%; max response [10]: 4.67%

Which results are given for `C#CCO`?
Potency [1]: > 92 µM; Potency [16]: > 92 µM; Potency [2]: > 92 µM; Potency [3]: > 92 µM; Potency [4]: > 92 µM; outcome [17]: inactive; caspase-3 activation [5]: -11.4% [at 91.7 µM, primary cells freshly taken from rat, solvent-only wells 0%, staurosporine 100%]; Potency [6]: inactive; Potency [7]: inactive; Potency [8]: inactive; activation [9]: 1.07%; max response [10]: -2.39%

What does the source list for `C[C@@H]1CC[C@@]2(OC1)O[C@H]1[C@@H](O)[C@H]3[C@@H]4CC[C@H]5C[C@@H](O[C@@H]6O[C@H](CO)[C@H](O[C@@H]7O[C@H](CO)[C@@H](O)[C@H](O[C@@H]8OC[C@@H](O)[C@H](O)[C@H]8O)[C@H]7O[C@@H]7O[C@H](CO)[C@@H](O)[C@H](O[C@@H]8O[C@H](CO)[C@@H](O)[C@H](O)[C@H]8O)[C@H]7O)[C@H](O)[C@H]6O)[C@H](O)C[C@]5(C)[C@H]4CC[C@]3(C)[C@H]1[C@@H]2C`?
Potency [1]: 19.9 µM (active); Potency [16]: 0.573 µM (active); Potency [2]: 27.5 µM (active); Potency [3]: 24.4 µM (active); Potency [4]: 28.5 µM (active); outcome [17]: inactive; caspase-3 activation [5]: -2.38%; Potency [6]: 3.98 µM (active); Potency [7]: 10 µM (active); Potency [8]: 20 µM (active); activation [9]: -9.71%; Potency [10]: 17.8 µM (active)

What does the source list for `CC(C)(O)[C@H]1[C@H]2OC(=O)[C@@H]1[C@]1(O)C[C@H]3O[C@]34C(=O)O[C@H]2[C@]14C`?
Potency [12]: > 46 µM; Potency [13]: > 46 µM; outcome [17]: inactive; outcome [18]: inactive

Which Potency [12] does the source give for `CC(C)[C@@]1(NC(=O)[C@@H]2C[C@H]3c4cccc5[nH]cc(c45)C[C@@H]3N(C)C2)O[C@@]2(O)[C@H]3CCCN3C(=O)[C@@H](Cc3ccccc3)N2C1=O` here?
The Potency was > 46 µM.

What about the Potency [13] of the same compound?
Its Potency is > 46 µM.

And the outcome [17]?
The outcome was “inactive”.

And the outcome [18]?
The outcome was “inactive”.

And the Potency [19]?
The Potency was 1.26 µM (active).

What about the Potency [15] of the same compound?
Its Potency is 3.16 µM (active).
